Screening results deposited in PubChem by National Center for Advancing Translational Sciences (NCATS).
BAZ2B block: inhibitors of human BAZ2B bromodomain. Q9UIF8. 4.4% of 360,000 active. AlphaScreen BAZ2B-H3K14Ac peptide displacement. AID 504333. Potency, µM (doses to about 114 µM), inactives show top-dose activity change, negative = inhibition, most hits filed as inhibitors; further: on the % scale 0 is the no-effect control and ±100 the full control effect; nearly all actives have a fitted effect of over 60% in size
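AlphaScreen displacement of biotin-H3(5-23)K14Ac peptide (50 nM final) from BAZ2B (50 nM final) in PBS pH 7.4, 0.01% Tween-20; complex preformed 30 min RT, then compounds (top 110 uM) 30 min RT, beads 20 min dark.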
G9a inh: blocks human histone lysine methyltransferase G9a; Q96KQ7; G9a H3K9 monomethylation, AlphaScreen, 2 h; Potency, µM (titrated, usually from 102 µM), without a hit: at the top dose activity, negative = inhibition, actives largely listed as inhibitors; 8.8% of 350,000 active; AID 504332; further: on the % scale 0 is the no-effect control and ±100 the full control effect; nearly all actives have a fitted effect of over 75% in size
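Signal arises when biotinylated H3K9 peptide, once monomethylated, bridges streptavidin donor and antibody-captured acceptor beads. Enzyme at 20 nM was preincubated 15 min with test compounds; peptide 500 nM and SAM 20 uM then reacted for 2 h.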
JMJD2A Tudor: inhibitors of human JMJD2A Tudor domain; O75164; AlphaScreen JMJD2A-Tudor / H3K4me3 peptide binding; Potency, µM (top dose mostly 114 µM), inactives show top-dose activity change, negative = inhibition, hits mostly inhibitors; 4.4% of 390,000 active; further: on the % scale 0 is the no-effect control and ±100 the full control effect; nearly all actives have a fitted effect of over 50% in size
HP1b binding inh: blocks HP1-beta chromodomain binding to methylated histone tails; Potency, µM (titrated, usually from 114 µM), for inactives: top-dose activity change, negative = inhibition, actives largely listed as inhibitors; P83916; 0.56% of 390,000 active; AID 540317; AlphaScreen HP1-beta / biotin-H3K9me3 peptide binding; further: nearly all actives have a fitted effect of over 70% in size
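HP1-beta protein (50 nM final) preincubated 30 min at room temperature with biotinylated H3(1-18)K9me3 peptide (50 nM) in PBS pH 7.4, 0.01% Tween-20, then compound added for 30 min. AlphaScreen streptavidin donor/nickel chelate acceptor beads (10 ug/mL final), 30 min dark, luminescence read.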
PLK1 PBD block: inhibitors of human PLK1 polo-box domain binding. P53350. Plk1 PBD binding of FITC phosphopeptide, fluorescence polarization. Potency, µM, inactives show max response, negative = inhibition, actives largely listed as inhibitors. 2.8% of 360,000 active. AID 720504; further: series mostly up to about 57 µM; on the % scale 0 is the no-effect control and ±100 the full control effect; nearly all actives have a fitted effect of over 65% in size
Target sequence (P53350 whole entry, looked up, the tested form may be a part): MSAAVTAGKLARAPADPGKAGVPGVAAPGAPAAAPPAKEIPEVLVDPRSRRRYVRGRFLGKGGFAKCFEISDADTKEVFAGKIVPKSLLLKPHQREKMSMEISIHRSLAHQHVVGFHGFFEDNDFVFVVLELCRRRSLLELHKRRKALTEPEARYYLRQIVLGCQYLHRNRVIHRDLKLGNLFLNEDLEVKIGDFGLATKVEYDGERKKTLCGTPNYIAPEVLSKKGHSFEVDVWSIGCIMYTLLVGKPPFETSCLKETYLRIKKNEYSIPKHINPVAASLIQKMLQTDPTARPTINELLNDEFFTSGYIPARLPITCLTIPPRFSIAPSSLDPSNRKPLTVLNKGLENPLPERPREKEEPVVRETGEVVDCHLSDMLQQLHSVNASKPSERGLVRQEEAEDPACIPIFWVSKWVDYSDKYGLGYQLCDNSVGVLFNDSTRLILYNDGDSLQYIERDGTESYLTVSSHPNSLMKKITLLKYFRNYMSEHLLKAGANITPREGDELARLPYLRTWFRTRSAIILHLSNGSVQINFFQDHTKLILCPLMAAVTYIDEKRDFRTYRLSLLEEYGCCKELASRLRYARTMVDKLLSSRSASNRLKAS
Sfp inh: inhibitors of Bacillus subtilis Sfp phosphopantetheinyl transferase; 3.5% of 310,000 active; Biochemical Sfp PPTase activity, qHTS; Potency, µM, without a hit: largest response in the series, negative = inhibition, usual class: inhibitors; Q9F4F7;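 further: the enzyme is Sfp with the accession as filed and its product quenches rhodamine fluorescence; 0% = enzyme reaction without inhibitor and -100% = no enzyme wells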
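With Hepes-Na pH 7.6 buffer containing 10 mM MgCl2, Sfp (15 nM) modified BHQ-2-YbbR (12.5 uM) using rhodamine-CoA (5 uM). Two reads 30 minutes apart at 525/598 nm yielded each well's rate.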
* hit, by the source's call; [ ] = dose if it differs, or a comment. An excerpt weighted towards active compounds, which were near 12% of everything screened. The call rests on the fitted dose curve; in most records, active means well fitted curve in the direction sought with a large enough effect; inconclusive means small, poorly fitted or top-dose-only effect, or another doubt; inactive means no such curve, though single readings can be large; an effect the other way counts as inactive or inconclusive. Potency means the concentration at half of the fitted maximal effect.

Screening O=C(CNC(=O)C1CCCCC1)OCC(=O)c1ccc2c(c1)CCC2 returned JMJD2A Tudor -5%[57.1 µM] and HP1b binding inh 27%[57 µM].
`CCOC(=O)C1=C(CN2CCN(c3ccc(OC)cc3)CC2)NC(=O)NC1c1ccc(OC)cc1` (centres undefined) gave BAZ2B block 40µM*, G9a inh 11µM*, JMJD2A Tudor 56µM* and HP1b binding inh -38%.
For Cc1cccc(NC(=O)Nc2nnc(N3CCCC3)s2)c1 the results were BAZ2B block -26%, G9a inh inconclusive, JMJD2A Tudor -11% and HP1b binding inh 39%.
O=C1NC(=O)c2cc(Nc3ccc(F)cc3)c(Nc3ccc(F)cc3)cc21 was read as G9a inh 14µM* and Sfp inh inconclusive.
`COCCN1C(=O)C(=O)/C(=C(/O)c2cccc(OC)c2)C1c1ccc(C)o1` (centres undefined) gave BAZ2B block -30%, G9a inh 18%[12.7 µM], JMJD2A Tudor inconclusive, HP1b binding inh 43%, PLK1 PBD block -17% and Sfp inh inconclusive.
For CCOC(=O)N1CCC(N2CCN(c3ccccc3)CC2)CC1 the results were BAZ2B block -36%, G9a inh -86%, JMJD2A Tudor -21%, HP1b binding inh 19%, PLK1 PBD block -6% and Sfp inh 11%.
CCC(c1nnnn1-c1ccc2c(c1)OCCO2)N1CCN(C(=O)C2CCCO2)CC1 (centres undefined) was read as PLK1 PBD block -7%.
`Cc1cc(C)c2c(NC(N)=S)n[nH]c2n1` gave BAZ2B block 0%, G9a inh 25µM*, JMJD2A Tudor 32µM*, HP1b binding inh -1%, PLK1 PBD block -1% and Sfp inh -19%.
Screening Cc1ccc2nc(N(CCCN(C)C)C(=O)c3ccc4c(c3)CCCC4)sc2c1 returned BAZ2B block inconclusive, G9a inh inconclusive, JMJD2A Tudor inconclusive, HP1b binding inh inconclusive, PLK1 PBD block -4% and Sfp inh inconclusive.
Screening c1ccc(SCc2nc3ccccc3s2)nc1 returned BAZ2B block 1%, G9a inh 35µM*, JMJD2A Tudor 18%, HP1b binding inh 66%, PLK1 PBD block 19µM* and Sfp inh inconclusive.
Cc1cnc2c(C(=O)O)cnn2c1 was read as BAZ2B block inconclusive, G9a inh 56µM*, JMJD2A Tudor inconclusive, HP1b binding inh inconclusive, PLK1 PBD block -2% and Sfp inh -28%.
`CCC(C)(C)n1nnnc1C(c1ccc(O)cc1)N1CCc2ccccc2C1` (centres undefined) gave BAZ2B block -35%, G9a inh 2.5µM*, JMJD2A Tudor 89µM*, HP1b binding inh inconclusive, PLK1 PBD block -19% and Sfp inh 14µM*.
Screening O=C(N/C(=C/c1ccco1)C(=O)N1CCCC1)c1cccs1 returned BAZ2B block inconclusive, G9a inh -5%[2.33 µM], JMJD2A Tudor -5%, HP1b binding inh 18%, PLK1 PBD block -5% and Sfp inh 32µM*.
Cc1ccc(NC(=O)CSCC(=O)N(C)CC(=O)Nc2ccccc2C(F)(F)F)cc1 was read as BAZ2B block 6%, G9a inh 50µM*, JMJD2A Tudor -14%, HP1b binding inh 20% and PLK1 PBD block -4%.
Screening Clc1ccc(SCCCCN2CCOCC2)cc1 returned BAZ2B block 32µM*, G9a inh 4µM*, JMJD2A Tudor 5.6µM*, HP1b binding inh 40µM*, PLK1 PBD block 1% and Sfp inh -36%.
`C[C@H]1O[C@@H](n2cc(F)c(=O)[nH]c2=O)[C@H](O)[C@H]1O` gave G9a inh 1%[59 µM].
For Cc1cc(C(=O)NNC(=O)c2ccc(F)cc2)c(C)s1 the results were JMJD2A Tudor -9%, HP1b binding inh 22% and PLK1 PBD block 4%.
`COc1ccc(CCN2C(=O)C(O)=C(C(C)=O)C2c2ccccc2OC)cc1OC` (centres undefined) gave BAZ2B block -39%, G9a inh 5%[12.7 µM], JMJD2A Tudor inconclusive, HP1b binding inh 3%, PLK1 PBD block -5% and Sfp inh 4%.
Screening O=[N+]([O-])c1cccc(C=NNc2ccc3ccccc3n2)c1O returned JMJD2A Tudor 22µM*, HP1b binding inh 19% and PLK1 PBD block -2%.
`c1ccc(-c2nc3ccccn3c2NC2CCCC2)nc1` gave BAZ2B block 50µM*, G9a inh 26%[12.7 µM], JMJD2A Tudor inconclusive, HP1b binding inh -10%, PLK1 PBD block -4% and Sfp inh 10µM*.
CCN(CC)S(=O)(=O)c1cccc(C(=O)OCC(=O)NCc2ccccc2OC)c1 was read as BAZ2B block -2%, G9a inh -32%, JMJD2A Tudor -4%, HP1b binding inh 20% and PLK1 PBD block 0%.
COc1ccc(OC)c(-n2c(=S)[nH]c3cc(C(=O)N4CCC(C(N)=O)CC4)ccc3c2=O)c1 was read as BAZ2B block 0%, G9a inh inconclusive, JMJD2A Tudor 16µM*, HP1b binding inh 57%, PLK1 PBD block -1% and Sfp inh -24%.
`COC(=O)CSc1nnc(-c2sc3ccccc3c2Cl)o1` gave BAZ2B block -15%, G9a inh 13µM*, JMJD2A Tudor 10%, HP1b binding inh 51%, PLK1 PBD block -9% and Sfp inh -12%.
COc1ccc(CCNC(=O)c2coc(=O)c(Br)c2)cc1 was read as BAZ2B block -4%, G9a inh 12%[0.501 µM], JMJD2A Tudor -16%, HP1b binding inh 22%, PLK1 PBD block -8% and Sfp inh 17%.
`COc1ccc(N(CC(=O)NC2CCCCC2)C(=O)c2ccc(C)s2)c(OC)c1` gave BAZ2B block -5%, G9a inh -9%, JMJD2A Tudor -18%, HP1b binding inh -7%, PLK1 PBD block -9% and Sfp inh 14%.
